Data as given in PubChem BioAssay.
Unmarked numbers belong to inactive results. No rule for the calls is given here.

test system: Aerobactin synthetase IucA (Klebsiella pneumoniae hvKP1); test: IucA enzyme inhibition, primary screen, biochemical, Spectrum library (AID 1346200); conditions: malachite green pyrophosphate, A620, at 8 µM, hits give low values;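 also: 100% = wells without compound and 0% = wells lacking enzyme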

Row | SMILES | activity remaining [%]
1 | CO/N=C(/C(=O)NC1C(=O)N2C(C(=O)OC(C)OC(C)=O)=C(COC(N)=O)CSC12)c1ccco1 (stereo not given) | 114
2 | CC(=O)O[C@H]1CC[C@@]2(C)C(C[C@@H](OC(C)=O)[C@@]3(C)C4=CC(=O)O[C@@H](c5ccoc5)[C@]4(C)CCC23)C1(C)C (stereo not given in full) | 89.5
3 | CC(=O)N[C@@H]1[C@@H](O)[C@H](O)[C@@H](CO)O[C@H]1O | 106
4 | COc1c(O)cc(O)cc1O | 116
5 | Nc1cc(-c2ccncc2)c[nH]c1=O | 122
6 | CN1CCCC(n2nc(Cc3ccc(Cl)cc3)c3ccccc3c2=O)CC1 (stereo not given) | 106
7 | CC(=O)O[C@@H]1C[C@@]23C[C@@]24CC[C@H](O[C@@H]2OC[C@@H](O)[C@H](O)[C@H]2O)C(C)(C)C4CCC3[C@]2(C)C[C@@H]3OC4(C[C@@H](C)[C@@H]3[C@@]12C)O[C@H](O)[C@]1(C)O[C@H]41 (stereo not given in full) | 87.7
8 | O=C(Oc1ccccc1C(=O)O)c1ccccc1O | 115
9 | CC(=O)O[C@H]1C[C@@H](OC(C)=O)C(C)(C)C2C[C@@H](O)[C@]3(C)C(CC[C@@]4(C)[C@H](c5ccoc5)OC(=O)[C@H]5O[C@]543)[C@]21C (stereo not given in full) | 94.5
10 | Cc1cc(C)cc(OCC2CNC(=O)O2)c1 (stereo not given) | 113
11 | CCN(CC)C(C)CN1c2ccccc2Sc2ccccc21 (stereo not given) | 109
12 | NC(=O)c1ccc[n+]([C@@H]2O[C@H](COP(=O)([O-])OP(=O)(O)OC[C@H]3O[C@@H](n4cnc5c(N)ncnc54)[C@H](OP(=O)(O)O)[C@@H]3O)[C@@H](O)[C@H]2O)c1 | 101
13 | CC[C@]12CCCN3CCc4c(n(c5ccccc45)C(=O)C1)[C@@H]32 | 101
14 | O=C(O)c1ccccc1C(=O)Nc1ccc(S(=O)(=O)Nc2nccs2)cc1 | 98.2
15 | CC1(C)CC23C(=O)CCC(O)C2(C)CCC13 (stereo not given) | 113
16 | CC(=O)Oc1cccc(O)c1 | 114
17 | C#C[C@]1(O)CCC2C3CCC4=Cc5oncc5C[C@]4(C)C3CC[C@@]21C (stereo not given in full) | 120
18 | O=c1oc2cc(O)ccc2s1 | 110

Row | SMILES | activity remaining [%]
19 | C=C(NC(=O)C(=C)NC(=O)c1csc(C2=NC3c4csc(n4)C4NC(=O)c5csc(n5)C(C(C)(O)C(C)O)NC(=O)C5CSC(=N5)C(=CC)NC(=O)C(C(C)O)NC(=O)c5csc(n5)C3(CC2)NC(=O)C(C)NC(=O)C(=C)NC(=O)C(C)NC(=O)C(C(C)CC)NC2C=Cc3c(C(C)O)cc(nc3C2O)C(=O)OC4C)n1)C(N)=O (stereo not given) | 121
20 | CN(Cc1cnc2nc(N)nc(N)c2n1)c1ccc(C(=O)NC(CCC(=O)O)C(=O)O)cc1 (stereo not given) | 121
21 | OC[C@@H](O)C(O[C@@H]1O[C@H](CO)[C@H](O)[C@H](O)[C@H]1O)[C@H](O)[C@@H](O)CO (stereo not given in full) | 116
22 | CC(CCC(=O)O)[C@H]1CCC2C3CC[C@@H]4C[C@H](O)CC[C@]4(C)C3CC[C@@]21C (stereo not given in full) | 91.8
23 | COc1cc2c(cc1OC)-c1c(oc3cc(O)cc(O)c3c1=O)CO2 | 90.7
24 | OC1CC2CCCC(C1)N2Cc1ccccc1 (stereo not given) | 93.4
25 | COC(=O)C1=CO[C@@H](O[C@@H]2O[C@H](CO)[C@@H](O)[C@H](O)[C@H]2O)[C@@H]2[C@@H](C)[C@@H](O)C[C@H]12 | 101
26 | Cc1cc(-n2c(=O)[nH]c(=O)n(C)c2=O)ccc1Oc1ccc(SC(F)(F)F)cc1 | 109
27 | O=C(N[C@@H](CO)[C@H](O)c1ccc([N+](=O)[O-])cc1)C(Cl)Cl | 114
28 | CC(=O)O[C@]1(C)CC[C@@]23CC1C(C)(C)[C@@H]2CC[C@H]3C | 102
29 | NC(COCc1ccccc1)C(=O)O (stereo not given) | 105
30 | C/C=C(/C(=C/C)c1ccc(O)cc1)c1ccc(O)cc1 | 115
31 | CC(=O)O[C@@](C)(CCC=C(C)C)C1CC=C(C)CC1 (stereo not given in full) | 91.6
32 | Cc1ncc([N+](=O)[O-])n1CC(C)O (stereo not given) | 112
33 | C[C@]12CCC3C(CC[C@H]4C[C@H](OS(=O)(=O)O)CC[C@]34C)C1CCC2=O (stereo not given in full) | 102
34 | O=C(O)c1ccc2c(c1)OCO2 | 101
35 | CN1CCN(C(c2ccccc2)c2ccccc2)CC1 | 113
